Assay outcomes: PubChem, several laboratories
Wnt act: Wnt/beta-catenin pathway activators, primary screen, cell-based, plate reader, single point; activation, % at 9.35 µM; Wnt/beta-catenin reporter cell assay, activator; 300,000 tested, 1.2% active; in the data active means activation above about 30%, passing the limit was not always enough; inconclusive means no clear call, values can overlap the other calls
ssDAF12 agonist: S. stercoralis DAF-12 nuclear receptor activators, primary screen, cell-based, luminescence, HEK293, GRIP1 co-expression, lit1-tk-luc | Nuclear hormone receptor DAF-12 (Strongyloides stercoralis) | HEK293 ssDAF-12/GRIP1 lit1-tk-luc reporter; % of 3 µM dafachronic acid response | activation, % at 6.8 µM | 370,000 tested, 1% active | AID 652126, 2013;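 active means activation above the mean over all tested compounds plus 3 SD, cut at about 0.9% in these data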
DAX1 inh: DAX1 (NR0B1) inhibitors on StAR promoter, primary screen, cell-based, luminescence, SF-1 (NR5A1), full-length DAX-1; HEK293T StAR-luciferase reporter, SF-1/DAX-1 repression relief; 370,000 tested, 1.1% active; inhibition, % at 6.8 µM;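 active means inhibition above the mean over all tested compounds plus 3 SD, cut at about 3.6% in these data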;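 further: higher inhibition means more luminescence from relief of DAX-1 repression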
hgDAF-12 ag: H. glycines DAF-12 receptor agonists, primary screen, cell-based, luminescence, HEK293, GAL4 fusion, UAS-luciferase; Nuclear hormone receptor DAF-12 (Heterodera glycines), GAL4 fusion; HEK293 GAL4-hgDAF12 UAS-luciferase reporter, agonist luminescence; normalized to butyrate control; activation, % at 6.8 µM; 370,000 tested, 1.8% active; AID 687014, 2013;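 active means activation above a cutoff set at the mean of all screened compounds plus 3 SD, cut at about 10% in these data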
hcDAF-12 act: H. contortus DAF-12 nuclear receptor activators, primary screen, cell-based, luminescence, HEK293, lit1-tk-luc reporter; 370,000 tested, 1.4% active; HEK293 hcDAF-12 lit1-tk-luc reporter; 0% DMSO, 100% Δ7-dafachronic acid; activation, % at 6.8 µM; AID 652067, 2013;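 active means activation above the mean of all tested compounds plus 3 SD, cut at about 5.5% in these data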
esBAF inh: Bmi1 luciferase reporter increase in mESCs, primary screen, esBAF inhibitor project, mouse ES cells, Bmi1 luciferase knock-in, single point. reporter increase, % at 12.5 µM. 350,000 tested, 2% active. 24 h; 100% = twice the neutral-well signal; in the data active means activation above about 40%; inconclusive means no clear call, values can overlap the other calls;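 further: a rise in the Bmi1 reporter signal indicates esBAF inhibition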
Each line names hits and unclear results; the compound was inactive in the other large screens. Compounds with a hit are over-represented: about 4.2% of the library has one in this group of screens.

C[C@H](CO)N1C[C@H](C)[C@@H](CN(C)Cc2ccc(C(=O)O)cc2)Oc2ccc(NC(=O)CCC(F)(F)F)cc2C1=O	none (no result: Wnt act, ssDAF12 agonist, DAX1 inh, hgDAF-12 ag, hcDAF-12 act)
O=C(CSc1nnc(SCc2ccc(Cl)cc2)s1)N/N=C/c1c[nH]c2ccccc12	hcDAF-12 act 5.6 (no result: Wnt act, esBAF inh)
Cc1cc(N2CCOCC2)nc2ccc(NC(=O)CCC(=O)N3CCN(c4ccccc4)CC3)cc12	esBAF inh 53
COc1ccc(S(=O)(=O)Nc2ccc3c(c2)C(=O)N([C@@H](C)CO)C[C@@H](C)[C@@H](CN(C)C(=O)Nc2ccccc2)O3)cc1	none (no result: Wnt act, ssDAF12 agonist, DAX1 inh, hgDAF-12 ag, hcDAF-12 act)
CCCn1nnc(NC(=O)/C=C/c2ccccc2)n1	none (no result: esBAF inh)
COc1ccc(Cc2nc(-c3ccncc3)no2)cc1	none (no result: esBAF inh)
CCOCC(=O)Nc1cc(C(=O)Nc2ccccc2)ccc1Cl	esBAF inh 51
Cc1cc(C(=O)CSc2ccccc2)cc(C)c1O	esBAF inh 68
CCOC(=O)c1sc(NC(=O)c2ccc3nc[nH]c3c2)nc1C	esBAF inh 52.9
Cc1ccc(S(=O)(=O)N2CCC(C(=O)Nc3nnc(-c4ccc(F)cc4)s3)CC2)cc1	hcDAF-12 act 6.5 (no result: Wnt act, esBAF inh)
C[C@@H]1CN([C@H](C)CO)S(=O)(=O)c2ccc(C#Cc3cccc(F)c3)cc2O[C@@H]1CN(C)C(=O)NC1CCCCC1	none (no result: Wnt act, ssDAF12 agonist, DAX1 inh, hgDAF-12 ag, hcDAF-12 act)
O=C(NCc1cccnc1)c1ccc2sc([C@@H]3O[C@H](CO)[C@H](O)[C@H](O)[C@H]3O)nc2c1	ssDAF12 agonist 0.9
COCC(=O)N1C[C@@H](C)[C@H](OC)CN(C)C(=O)c2cc(NC(=O)c3ccc(OC)cc3)ccc2OC[C@@H]1C	none (no result: Wnt act, ssDAF12 agonist, DAX1 inh, hgDAF-12 ag, hcDAF-12 act)
Cc1nc(NC(=S)NC(=O)c2cccs2)ccc1Br	ssDAF12 agonist 1.3 (no result: esBAF inh)
O=C(NCCc1ccccc1)c1cnc2n(c1=O)CCS2	ssDAF12 agonist 1.3 (no result: esBAF inh)
COc1cc2cnc(-c3ccccc3)cc2cc1OC	none
COC(=O)c1sccc1NC(=O)c1cc(-c2ccc(C)cc2)nc2ccccc12	ssDAF12 agonist 1.1 (no result: Wnt act, esBAF inh)
CC(C)c1ccc(NC(=O)Nc2cc3sccc3n2C)cc1	hcDAF-12 act 6.0
O=C(Nc1ccc(O)c2c(=O)cc(-c3ccccc3Cl)oc12)c1ccc(Cl)c(Cl)c1	esBAF inh 50.8
CC(C)(C)N=Cc1cc(-c2ccccc2)sc1O	Wnt act 63, hgDAF-12 ag 12, esBAF inh 74
O=c1c(Cl)c(N2CCOCC2)cnn1-c1nc2ccccc2[nH]1	DAX1 inh 4.2 (no result: esBAF inh)
COc1cc(-c2nnc(COc3ccc(Cl)cc3C)o2)cc(OC)c1OC	none
Oc1ccc(-c2csc(NCc3ccco3)n2)cc1	esBAF inh 49
CCNC(=O)C[C@H]1CC[C@@H]2[C@@H](COc3ccc(NC(=O)c4ccccc4)cc3C(=O)N2C)O1	none (no result: Wnt act, ssDAF12 agonist, DAX1 inh, hgDAF-12 ag, hcDAF-12 act)
O=C(Cc1sc(Nc2ccccc2)nc1-c1ccccc1)NCc1ccccc1	esBAF inh 75
O=C(NCCc1ccccc1)c1ccc(Cl)c(S(=O)(=O)N2CCCC2)c1	esBAF inh 59 (no result: Wnt act, ssDAF12 agonist, DAX1 inh, hgDAF-12 ag, hcDAF-12 act)
CN(c1cccnc1)c1ccc(NC(=O)Cc2c[nH]c3ccccc23)cc1Br	ssDAF12 agonist 1.5, hcDAF-12 act 6.5 (no result: esBAF inh)
COc1ccc(/C=N/NC(=O)c2ccccc2OC)cc1COc1ccccc1[N+](=O)[O-]	ssDAF12 agonist 1.4
CO[C@@H]1CN(C)C(=O)c2cc(NC(=O)Nc3ccc(Cl)cc3)ccc2OC[C@H](C)N(C(=O)Nc2c(C)noc2C)C[C@@H]1C	none (no result: Wnt act, ssDAF12 agonist, DAX1 inh, hgDAF-12 ag, hcDAF-12 act)
CCC(=O)Nc1ccc2c(c1)C(=O)N(C)C[C@@H](OC)[C@H](C)CN(C(=O)CN1CCOCC1)[C@H](C)CO2	none (no result: Wnt act, ssDAF12 agonist, DAX1 inh, hgDAF-12 ag, hcDAF-12 act)
FC(F)Oc1ccc(NC(=S)NC2CCCCCCC2)cc1	esBAF inh 47
Cc1ccc(NC(=O)c2cccc3ccccc23)cc1	esBAF inh 61.4
Nc1ccc(-c2cc(N)n(-c3ccccc3)n2)cc1	none (no result: Wnt act)
